Results on 40 compounds are retold here after PubChem BioAssay (Tox21).

Records with an inconclusive call do not appear. The source made the active and inactive calls. The call rests on the fitted dose curve; in most records, active means well fitted cell-killing curve with a large enough effect in the repeat runs; inconclusive means weak or mixed curves; inactive means flat fitted curve, though single readings scatter.

The assay in a line: qHTS assay to identify small molecule antagonists of the TGF-beta/Smad signaling pathway - cell viability counter screen (AID 1346824). Further: nearly all actives have a fitted effect of over 50% in size. To be noted: SBE-bla HEK293T viability, CellTiter-Glo luminescence; series mostly up to 76.8 µM. The source says: U.S. Tox21 Program National Center for Advancing Translational Sciences [NCATS] NIH Chemical Genomics Center [NCGC] U.S. Environmental Protection Agency [EPA] National Institutes of Environmental Health Sciences [NIEHS] National Toxicology Program [NTP] U.S. Food and Drug Administration [FDA] Tox21 Assay Overview: Transforming growth factor beta (TGF-beta) superfamily consists of a large number of structurally related dimeric proteins that act as hormones or local mediators in regulating a wide range of biological functions. This superfamily includes TGF-betas themselves, the bone morphogenetic proteins (BMPs) and the activins. These ligands induce oligomerization of serine/threonine receptor kinases and phosphorylate the cytoplasmic signaling molecules of Smad protein family. CellSensor SBE-bla HEK 293T cell line (Life Technologies, Carlsbad, CA), responsive to TGF-beta was used to screen Tox21 10K compound library for identification of agonists/antagonists of the Smad signaling pathway. This cell line contains a beta-lactamase reporter gene under control of the Smad binding element (SBE) stably integrated into HEK 293T cells. Also cytotoxicity of the compounds was tested in parallel by measuring the cell viability using CellTiter-Glo assay system in the same wells.
Tox21 Assay Protocol Summary: SBE-bla HEK 293T cells were dispensed at 4,000/well in 5 uL of assay medium into black wall/clear-bottom 1536-well plates using a Multidrop Combi (ThermoFisher Scientific, Waltham, MA) dispenser. After the assay plates were incubated at 37 C and 5% CO2 for an overnight, 23 nL of compounds dissolved in DMSO, positive controls or DMSO only was transferred to the assay plate by a Pintool station (Kalypsys, San Diego, CA). Compound transfer was followed by the addition of 1 uL of 0.25 ng/mL TGF-beta1 or assay buffer using two separate tips of Flying Reagent Dispenser (FRD, Aurora Discovery, San Diego, CA). The assay plates were incubated at 37 C and 5% CO2 for 5 hr. One uL of LiveBLAzer B/G FRET substrate (Life Technologies) was added using a Flying Reagent Dispenser (FRD, Aurora Discovery, San Diego, CA) and the plates were incubated at room temperature for 2 hr. Fluorescence intensity (405 nm excitation, 460 nm and 530 nm emissions) was measured using an Envision plate reader (PerkinElmer, Shelton, CT). For cytotoxicity read, 4 uL of CellTiter-Glo reagent (Promega Corporation, Madison, WI) was added to each well of the assay plates using FRD. After 30 min incubation at room temperature, the luminescence intensity was measured using ViewLux plate reader (PerkinElmer).
In general terms: qHTS replaces the single test concentration by a dilution series.
As for `Brc1cc(-c2ccc(Br)c(Br)c2Br)cc(Br)c1Br`, the outcome was inactive.

Regarding `CCC(C(=O)OCCOCCN(CC)CC)c1ccccc1` (stereo not given), the compound was called inactive.

Consider `CCNC(=O)N1CCN(CCCC(c2ccc(F)cc2)c2ccc(F)cc2)CC1`, for which the compound was classed as inactive.

Take `CC(=O)Oc1ccc(C(=C2CCCCC2)c2ccc(OC(C)=O)cc2)cc1`: the call was inactive.

Take `Cc1ccnc2ccccc12`: the compound was called inactive.

Turning to `C=CC(C)(O)CCCC(C)CCCC(C)CCCC(C)C` (stereo not given), the compound was classed as inactive.

`O=C(O)c1cccnc1C(=O)O`: the compound was classed as inactive.

`CCn1cc(C(=O)O)c(=O)c2cc(F)c(N3CCNCC3)nc21`: the compound was called inactive.

On to `Cc1cc(S(=O)(=O)O)ccc1N=Nc1c(O)ccc2ccccc12`, for which the call was inactive.

For `COc1ccc([C@@H]2Sc3ccccc3NC(=O)[C@@H]2O)cc1`, the result was inactive.

Regarding `C(=C\c1ccccc1)/CN1CCN(C(c2ccccc2)c2ccccc2)CC1`, the result was inactive.

In the case of `CCOC(=O)c1ccccc1C`, the compound was classed as inactive.

For `CCCc1c(OCCCOc2ccc(OCC(=O)O)cc2)ccc(C(C)=O)c1O`, the result was inactive.

With `CC1CC(=O)NN=C1c1ccc(NCC(C)(C)NCC(O)COc2cc(Cl)ccc2C#N)cc1` (stereo not given), the compound was called inactive.

Regarding `Nc1nccs1`, the compound was called inactive.

Take `CC1=CC(O)CC(C)(C)C1` (stereo not given): the compound was classed as inactive.

With `O=C(N[C@@H](c1ccccc1)[C@@H]1CCCCN1)c1cccc(C(F)(F)F)c1Cl`, the compound was classed as inactive.

With `COCCOC`, the compound was classed as inactive.

For `CN1Cc2cc(C(=O)N3CCC(C4CCNCC4)CC3)ccc2N[C@@H](CC(=O)O)C1=O`, the compound was called inactive.

In the case of `CN(C)C(=O)Nc1ccc(Oc2ccc(Cl)cc2)cc1`, the result was inactive.

As for `CN1CCN(CCCN2c3ccccc3Sc3ccc(S(=O)(=O)N(C)C)cc32)CC1`, the outcome was inactive.

As for `CC1(C)C2=CCCC(C)(C)[C@]23CC[C@H]1C3`, the compound was called inactive.

Turning to `CC(C)(O)c1ccccc1CC[C@@H](SCC1(CC(=O)O)CC1)c1cccc(/C=C/c2ccc3ccc(Cl)cc3n2)c1`, the outcome was inactive.

For the compound `CO/N=C1\CN(c2nc3c(cc2F)c(=O)c(C(=O)O)cn3C2CC2)CC1CN` (stereo not given), the compound was called inactive.

Take `CCC(C)(C)C1CCC(O)CC1` (stereo not given): the outcome was inactive.

Consider `CC(=O)OCC(=O)[C@H]1CC[C@H]2[C@@H]3CCC4=CC(=O)CC[C@]4(C)[C@H]3CC[C@]12C`, for which the result was inactive.

For `O=[N+]([O-])c1cccc(S(=O)(=O)NCCNS(=O)(=O)c2cccc([N+](=O)[O-])c2)c1`, the call was inactive.

Regarding `CSc1ccc(Oc2ccc(S(N)(=O)=O)cc2CN(C)C)cc1C`, the compound was called inactive.

With `COC(=O)c1cc(S(N)(=O)=O)ccc1OC`, the compound was called inactive.

On to `CCCCC(=O)O[C@]1(C(=O)CO)CC[C@H]2[C@@H]3CCC4=CC(=O)CC[C@]4(C)[C@H]3[C@@H](O)C[C@@]21C`, for which the compound was called inactive.

On to `C=C(C)C(=O)OCCOC(=O)CC(C)=O`, for which the outcome was inactive.

Turning to `c1ccc(COCc2ccccc2)cc1`, the result was inactive.

For the compound `Nc1ccc(S(=O)(=O)O)c(N)c1`, the compound was classed as inactive.

In the case of `O=C(O)c1ccc(CO)o1`, the compound was classed as inactive.

On to `CC(C)C(OC(=O)c1ccccc1)C(C)(C)COC(=O)c1ccccc1` (stereo not given), for which the call was inactive.

Regarding `O=C(CCCN1CCN(c2ccc(F)cc2)CC1)NC1c2ccccc2CSc2ccccc21` (stereo not given), the compound was called inactive.

For `C/C=C(\C)C(=O)OCCC(C)CCC=C(C)C` (stereo not given), the call was inactive.

Turning to `CC(=O)N(c1onc(C)c1C)S(=O)(=O)c1ccc(N)cc1`, the result was inactive.

Take `CCCOC(=O)c1ccc(N)cc1`: the outcome was inactive.

As to `NC(=O)N(O)[C@@H]1C=C[C@H](Oc2cccc(Oc3ccc(F)cc3)c2)C1`, the compound was called inactive.
